From PubChem BioAssay AID1626 (SRMLSC, 2009)
Screen size: about 220,000 compounds; about 2,000 (0.91%) were called active. About 2% were inconclusive and are not listed. The list is a sample of the results. Results with a measured potency or affinity are listed apart. Values without a mark were called inactive. Cut-off read from the data, not from the text of the source: inconclusive = inhibition above about 80% without an active follow-up result; inactive = below that; test concentration not stated here.

assay: M. tuberculosis H37Rv growth inhibitors, H37Rv strain (AID 1626); conditions: active compounds read high, concentration not given here;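 note: bacteria incubated seven days before Alamar blue readout; 0% = bacteria only wells and 100% = bacteria with antibiotic wells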

Point of comparison: `Cc1ncoc1C(=O)N1CCc2c([nH]c3ccccc23)C1C1CCCCC1` (stereo not given), inhibition 11.8%. Against it:
- CCOC(=O)c1cc(NC(=O)N2CCOCC2)c(C)nc1C — lower, -1.72%
- CC(C)CNc1cc(N2CCCC2)ccc1[N+](=O)[O-] — lower, 4.85%
- CCCCCSc1nc2c(c(=O)[nH]c(=O)n2C)n1C — lower, 11.1%
- C/C(=C\C(=O)c1ccc(Br)cc1)NCc1ccc(C)cc1 — lower, 4.34%
- CCOc1cc(S(=O)(=O)N2CCOCC2)ccc1F — lower, -1.04%
- CC(C)[C@H](NS(=O)(=O)/C=C/c1ccccc1)C(=O)OCC(=O)NC(N)=O — lower, 0.26%
- CC(Cn1cnc2ccccc21)C(=O)O (stereo not given) — lower, -0.91%
- Cc1cc(C)c(C(=O)Nc2ccc(C)c(C)c2)c(CC(C)(C)C(=O)O)c1 — lower, -5.76%
- CC(NC(=O)COC(=O)/C=C/c1cccc(C(F)(F)F)c1)c1ccccc1 (stereo not given) — lower, 5.27%
- O=C1N=C(N2CCN(c3ccccc3)CC2)SC1Cc1ccccc1 (stereo not given) — lower, 1.7%
- O=C(Nc1ccccc1)N1CCCC1c1cccs1 (stereo not given) — lower, -1.63%
- Cc1nc(NC(=O)CSc2ccc(-c3nc4ccccc4[nH]3)cn2)sc1C — lower, -0.38%
- CCc1nnc(NC(=O)CSc2ccc(-c3nc4ccccc4[nH]3)cn2)s1 — lower, -3.06%
- Cc1ccc2nc(-c3ccc(SCC(=O)O)nc3)[nH]c2c1 — lower, 4.36%
- Cc1cc2nc(-c3ccc(SCC(=O)NC(C)C)nc3)[nH]c2cc1C — lower, 1.74%
- CC(=O)CSc1ccc(-c2nc3cc(C)c(C)cc3[nH]2)cn1 — lower, 11.7%
- Cc1ccc2nc(-c3ccc(SCC(=O)Nc4nc(C)cs4)nc3)[nH]c2c1 — lower, 0.98%
- CC(CS(=O)(=O)c1cccc2cccnc12)N1CCCCC1 (stereo not given) — lower, 2.17%
- CCNc1nc(NCc2ccccc2)nc(SCC(N)=O)n1 — higher, 78.2%
- COc1ccc(NC(=O)Nc2sc(=S)n(C)c2C)cc1 — lower, -3.18%
- CCOc1nc(-c2ccc(OC)cc2)ccc1-c1noc(C)n1 — lower, 6.32%
- Cc1nn(-c2ccccc2)c(N2CCCC2)c1/C=N/NC(=O)C1CC1 — lower, 1.71%
- COC(=O)C1=C(C)NC(=O)CC1c1ccc(F)c(Br)c1 (stereo not given) — higher, 13.5%
- CCN(c1ccccc1)S(=O)(=O)c1ccc(C(=O)OC(C)C(=O)NCCC2=CCCCC2)cc1 (stereo not given) — lower, 0.82%
- COc1ccc(C(C(=O)NC2CCCCC2)N(C(=O)c2sc(C)nc2C)c2ccc(OC)cc2)cc1 (stereo not given) — higher, 78.9%
- COc1ccc(C(C(=O)NC2CCCCC2)N(C(=O)c2sc(C)nc2C)c2ccccc2)cc1 (stereo not given) — lower, 1.23%
- COc1ccc(N(C(=O)c2cnccn2)C(C(=O)NC2CCCCC2)c2ccc(O)cc2)cc1 (stereo not given) — lower, 4.1%
- COc1ccc(C(C(=O)NC2CCCCC2)N(C(=O)c2ccccn2)c2cccnc2)cc1 (stereo not given) — lower, -6.78%
- O=C(O)c1cccc(NC(=O)c2ccc(Cl)c(S(=O)(=O)N3CCCCCC3)c2)c1 — lower, -5.92%
- CCOc1ncccc1C(=O)OCc1ccc(C#N)cc1 — lower, 4.57%
- Nc1nnc(SCC(=O)Nc2ccccc2)s1 — lower, -3.63%
- C=C1C(=O)[C@@]23[C@H](O)C[C@@H]4C(C)(C)CC[C@H](O)[C@]4(C)[C@@H]2C[C@H](O)[C@@H]1[C@H]3O — lower, -0.64%
- C#CCONC(=O)c1cc(OCC(F)(F)F)ccc1OCC(F)(F)F — lower, -4.59%
- c1ccc(C(c2ccccc2)c2noc(CN3CCN(CC4CC4)CC3)n2)cc1 — lower, 0.03%
- O=C(N/N=C/C=C/c1ccccc1)c1cccnc1 — lower, -6.98%
- Cc1[nH]c(=O)[nH]c(=O)c1S(=O)(=O)N(C)Cc1ccccc1 — lower, -4.39%
- CSCCC(NC(=O)c1cccc([N+](=O)[O-])c1)c1nc2ccccc2[nH]1 (stereo not given) — higher, 24.1%
- CSCC[C@H](NC(=O)c1cc([N+](=O)[O-])ccc1Cl)c1nc2ccccc2[nH]1 — lower, 3.89%
- CCN(CCCNC(=O)C1CCC(=O)N1Cc1ccccc1Cl)c1cccc(C)c1 (stereo not given) — lower, 4.14%
- CCOC(=O)C1=C(C)NC(=O)NC1c1c(C)nn(-c2ccccc2)c1Cl (stereo not given) — lower, -11.2%
- O=Nc1c(O)[nH]c2ccc(Cl)cc12 — lower, -4.64%
- Cc1ccccc1N=Cc1cccc(O)c1O — higher, 30.2%
- O=C1CCCC(O)=C1C=Nc1ccc(O)cc1 — lower, 3.95%
- COc1cccc(N=CC2=C(O)CCCC2=O)c1 — lower, -8.36%
- Cc1cc(C)cc(N=Cc2c(O)c3ccccc3oc2=O)c1 — lower, 6.96%
- CCOC(=O)c1c(-c2ccc(OC)cc2)csc1/N=C/C1=C(O)CCCC1=O — lower, 4.93%
- O=C1CCCC(O)=C1C=Nc1cccc(C(F)(F)F)c1 — lower, 8.3%
- Cc1cccc(-c2nc(C#N)c(NCC3CCCO3)o2)c1 (stereo not given) — lower, 8.91%
- CN(C)S(=O)(=O)c1ccc(NC(=S)NC(=O)c2cccs2)cc1 — lower, -8.18%
- CCCc1nnc(NC(=O)CCCN2C(=O)c3ccccc3C2=O)s1 — lower, -6.93%
- COC(=O)CCC(=O)N1CCc2cc(S(=O)(=O)N3CCc4ccccc43)ccc21 — lower, -6.96%
- Cc1c(NC(=O)CSc2nnc(COc3ccccc3)n2-c2ccccc2)c(=O)n(-c2ccccc2)n1C — lower, -6.74%
- COc1ccc(C2SC[C@@H](C(=O)O)N2C(C)=O)cc1 (stereo not given in full) — lower, -5.12%
- Cc1ccc(-c2csc(N3C(=N)SCC3=O)n2)cc1 — lower, -8.29%
- O=C(CN1CCOCC1)Nc1ncc(Cc2ccccc2Cl)s1 — lower, 9.04%
- N=C1SCC(=O)N1c1nc(-c2ccccc2)cs1 — lower, -8.62%
- CC(C)C(=O)Nc1ncc(Cc2cccc(Cl)c2)s1 — higher, 17.7%
- CCc1nnc(N2C(=N)SCC2=O)s1 — lower, 10%
- O=C(CN1CCOCC1)Nc1ncc(Cc2cccc(Cl)c2)s1 — lower, 9.73%
- CC(C)(C)C(=O)Cn1c(NCCCl)nc2ccccc21 — lower, 0.32%
- CCc1ccccc1NC(=O)CN(C)C(=O)Cn1cc(C(F)(F)F)cc(Cl)c1=O — lower, 10%
- CCN(CC(=O)Nc1ccc(NC(C)=O)cc1)C(=O)/C=C/c1cccs1 — lower, -2.91%
- Clc1ccc(CN2CCN(c3ncnc4scc(-c5cccs5)c34)CC2)cc1 — lower, 7.36%
- O=C(Cn1cc2c(n1)CCCC2)NCCCN1CCN(C2CCCCC2)CC1 — lower, -6.49%
- CC(=O)/C(=C(/O)c1ccccc1)c1nc2ccccc2[nH]1 — lower, 2.45%
- O=C(OCc1ccccc1)C1=NNC2C(=O)N(Cc3ccccc3)C(=O)C12 (stereo not given) — lower, 8.28%
- COCCn1c(SCC(=O)N2CC(=O)Nc3ccccc32)nc2ccccc2c1=O — higher, 14.5%
- CCc1ccc(-c2cc(C(F)(F)F)n3nc(C(=O)Nc4c(C)nn(Cc5ccccc5Cl)c4C)cc3n2)s1 — lower, -4.86%
- CCc1ccc(-c2cc(C(F)(F)F)n3nc(C(=O)Nc4c(C)nn(Cc5ccccc5C)c4C)cc3n2)s1 — lower, 2.87%
- O=S(=O)(Nc1ccc(C(F)(F)F)cc1)c1cnc[nH]1 — lower, -0.2%
- CCOC(=O)C(C(=O)OCC)N(C#N)c1nc(C)cc(C)n1 — lower, -14%
- Cc1cccc(-c2nsc(SCC(=O)c3ccc(Cl)cc3)n2)c1 — higher, 94%
- CCOC(=O)CSc1nc(-c2ccc(OC)cc2)ns1 — higher, 57.1%
- CCOC(=O)CNC(=O)CSc1nnc(-c2cccc(C)c2)n1-c1ccc(OC)cc1 — lower, 3.71%
- Cc1cccc(-c2nsc(SCC(=O)Nc3nccs3)n2)c1 — lower, 10.4%
- CCOC(=O)CNC(=O)CSc1nnc(SCC(=O)NCC(=O)OCC)s1 — lower, -11.7%
- CCOC(=O)N1CCN(Cc2nc(-c3cccc(C)c3)no2)CC1 — lower, -1.51%
- CCOC(=O)CSc1nc(-c2ccccc2)nc2ccccc12 — lower, -6.27%
- CCOC(=O)CNC(=O)CSc1nnc(-c2ccccc2)c(-c2ccccc2)n1 — lower, -8.15%
- COc1ccc(C2=NOC(C(=O)N3CCN(c4ccccc4OC)CC3)C2)cc1 (stereo not given) — lower, 10.3%
- COc1ccc(NC(=O)COC(=O)Cc2ccc(Br)cc2)cc1 — higher, 15.8%
- Cn1c2ccccc2c(=O)c2c(=O)n(Cc3ccco3)c(-c3ccc(C(C)(C)C)cc3)nc21 — higher, 50.6%
- Cc1c(F)cccc1NC(=O)CCC(=O)O — lower, 0.24%
- O=C(c1cnc2sccn2c1=O)N1CCCc2ccccc21 — lower, 0.62%
- CNC(=O)CSCCn1c(SCC(=O)NC)nc2ccccc2c1=O — lower, -1.73%
- CC(=O)c1cccc(NC(=O)C(C)OC(=O)CNC(=O)c2ccc(C)s2)c1 (stereo not given) — lower, -1.06%
- Clc1ccc(CSc2ncn[nH]2)cc1 — higher, 74.3%
- O=C(O)c1ccc(CSc2ncn[nH]2)cc1 — lower, -5.36%
- Cc1ccc(C)c(N(C)S(=O)(=O)c2cccc3nsnc23)c1 — lower, -5.61%
- COc1cccc(NC(=S)N(Cc2ccccn2)Cc2ccccc2Cl)c1 — lower, 8.54%
- CCn1c(=O)cc(NC2=NCC(C)CN2c2cccc(Cl)c2)n(C)c1=O (stereo not given) — lower, -2.51%
- CCCCc1ccc(NC(=O)COc2ccc(C(=O)Nc3ccccc3C)cc2)cc1 — higher, 73.6%
- Cc1ccc(OCC(=O)Nc2ccccc2F)cc1C — lower, 2.33%
- O=C(N/N=C/c1ccccc1C(F)(F)F)c1ccc(O)cc1 — lower, -4.67%
